Test [1] in a line: A549 cell viability effects, profiling panel, calcein-AM fluorescence, 48 h, basal (AID 1162). As to conditions: higher = more signal.
The nature of test [2]: adipocyte viability effects, profiling panel, cell-based, 3T3-L1 adipocytes, calcein-AM fluorescence, 48 h, basal (AID 1163). The conditions noted are these: 3T3-L1 adipocytes viability, higher = more signal.
A short description of test [3]: HepG2 cell viability effects, profiling panel, calcein-AM fluorescence, 48 h, basal (AID 1164). As to conditions: higher = more signal.
Test [4] is described as follows: MM1S cell viability effects, profiling panel, calcein-AM fluorescence, 48 h, basal (AID 1165).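 Also: viability of MM1S multiple myeloma cells under basal unstimulated conditions.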 The conditions noted are these: higher = more signal.
Test [5] can be described thus: basal RPMI8226 viability, no added stimulus, profiling panel, cell-based, calcein-AM fluorescence, 48 h, PK04 Diversity Set (AID 1166).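 Also: cells grown under basal conditions without added stimulus.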 The conditions noted are these: RPMI8226 myeloma viability, higher = more signal.
The nature of test [6]: basal HepG2 mitochondrial membrane potential changes, profiling panel, cell-based, JC-1 fluorescence, 24 h, 100 nL compound (AID 1167). As to conditions: higher = more signal.
The nature of test [7]: basal 3T3-L1 adipocyte mitochondrial potential changes, profiling panel, cell-based, JC-1 fluorescence, 3T3-L1 adipocytes, 24 h, 100 nL compound (AID 1168). The conditions noted are these: JC-1 mitochondrial fluorescence, higher = more signal, called active from +8 up or from −8 down.
Test [8] in a line: basal RPMI8226 mitochondrial membrane potential changes, profiling panel, cell-based, JC-1 fluorescence, 24 h, 100 nL compound (AID 1169). As to conditions: RPMI8226 myeloma, JC-1 mitochondrial potential fluorescence, higher = more signal.
Test [9] is described as follows: basal MM1S mitochondrial membrane potential changes, profiling panel, cell-based, JC-1 fluorescence, 24 h, 100 nL compound (AID 1170). As to conditions: higher = more signal.
A short description of test [10]: A549 lung cancer cell viability effects, profiling panel, resazurin fluorescence, 24 h, PK04 Diversity Set (AID 1171). The conditions noted are these: higher = more signal, called active from +8 up or from −8 down.

Activity calls are given as the source filed them.
Also: test concentration not given here.

In the case of `CO[C@H]1O[C@H](CO)[C@@H](OC(=O)CCc2ccccc2)[C@@H]2OC(=O)[C@@H](Cc3ccc4ccccc4c3)C/C=C/C[C@H](Cc3ccc4ccccc4c3)C(=O)O[C@@H]12`, the z-score in test [1] is 1.39; in [2] it was 0.284; in test [3], 1.27; in test [4], -0.52; in test [5], 0.0085; in test [6], 0.111. Further, the z-score was 0.945 (inactive) in test [7], 0.761 in test [8], 0.0944 in test [9] and -1.39 (inactive) in [10].

Regarding `C=CCC(OC(C)=O)[C@@H]1[C@@H](N(Cc2ccc(-c3ccccc3)cc2)C(=O)Cc2ccc(OC)cc2)c2cc(OCCCO)ccc2N1C(=O)c1ccc2ccccc2c1` (stereo not given in full), the z-score was -0.186 in test [1]; 0.407 in test [2]; -0.437 in [3]; -1.12 in test [4]; -0.807 in test [5]; 1.87 in test [6]. In addition, the z-score in [7] is -0.81 (inactive); in test [8], 1.08; in [9], 0.383; in test [10], -0.0027 (inactive).

For `C[C@]1(C(=O)NCC(F)(F)F)c2ccccc2C(=O)N(Cc2cc(C(F)(F)F)cc(C(F)(F)F)c2)[C@H]1c1ccc(CO)cc1`, the z-score is 1.82 in test [1]; 0.441 in [2]; 1.51 in test [3]; 0.24 in test [4]; 1.11 in test [5]; 1.23 in test [6]. Also, the z-score in test [7] was 0.436 (inactive); in test [8], 0.412; in test [9] it was 0.0741; in test [10] it was 0.476 (inactive).

For `Cc1ccc(S[C@]2(C(=O)NCc3ccccc3)CC(=O)N(Cc3ccccc3Cl)[C@@H]2c2ccc(CO)cc2)cc1`, the z-score in test [1] was -0.643; in test [2], 0.9; in test [3], 0.191; in test [4], 0.0218; in test [5], -1.25; in test [6], 0.0273. Further, the z-score is -0.537 (inactive) in [7], -0.517 in [8], 0.666 in test [9] and 0.0338 (inactive) in test [10].

Turning to `CCOC(=O)C[C@H]1[C@H](OC(=O)c2cc3ccccc3oc2=O)[C@@H](NC(=O)c2ccc(-c3ccccc3)cc2)c2cc(OCCCO)ccc2N1C(=O)Cc1ccc(OC)cc1`, the z-score in test [1] is -0.382; in test [2], 1; in test [3], 0.0719; in test [4], 0.17; in [5], -0.84; in [6], -0.0623. In addition, the z-score in test [7] is -1.08 (inactive); in [8], -0.97; in test [9], -0.0508; in [10], 0.0573 (inactive).

On to `O=C1C2C=CC(C(O)C(c3ccccc3)c3ccccc3)N(Nc3ccccc3F)C2C(=O)N1c1ccccc1` (stereo not given), for which the z-score was -0.486 in test [1]; -0.368 in test [2]; 0.355 in [3]; -1.33 in test [4]; -0.0284 in [5]; -1.7 in test [6]. The z-score was -1.3 (inactive) in [7], 0.284 in test [8], -0.73 in test [9] and -0.021 (inactive) in test [10].

Turning to `C=C(COC)/C(=C/C[C@@H](OC(=O)c1ccncc1)c1ccccc1OCCO)c1cnc2ccccc2c1`, the z-score in [1] was 0.746; in [2], 0.317; in test [3], -0.316; in [4], -3.18; in test [5], -0.986; in test [6], 2.78. For the same compound, the z-score in [7] is -1.16 (inactive); in test [8], -0.527; in test [9] it was 1.61; in test [10], 0.268 (inactive).

Consider `O=C1NC(=O)C2C1C=CC(C(O)C1CCCCC1)N2Nc1ccccn1` (stereo not given), for which the z-score in [1] was -1.05; in test [2], -0.608; in test [3], -0.484; in [4] it was -0.0776; in [5], -0.76; in test [6] it was -1.45. For the same compound, the z-score was -0.894 (inactive) in test [7], -0.573 in test [8], -0.9 in test [9] and -0.606 (inactive) in test [10].

Consider `O=C1OCC=C[C@H]2OC34C=CCN(Cn5nnc6ccccc65)C(=O)[C@H]3N(CCO)C(=O)[C@@H]4[C@@H]12` (stereo not given in full), for which the z-score was 0.0757 in test [1]; -0.529 in test [2]; 0.344 in [3]; 0.897 in test [4]; 0.209 in test [5]; -1.15 in test [6]. Moreover, the z-score is 0.765 (inactive) in test [7], -0.462 in test [8], -0.187 in test [9] and -0.822 (inactive) in [10].

With `[N-]=[N+]=NCc1ccccc1C[C@@]1(C(=O)NCCN2CCOCC2)N=C(c2ccc(OCCCO)cc2)O[C@@H]1c1ccccc1`, the z-score in test [1] was 0.0171; in [2], -0.221; in test [3], -1.04; in test [4] it was -2.72; in [5] it was -1.99; in test [6], -0.3. Also, the z-score is 0.556 (inactive) in test [7], -1.18 in test [8], -0.956 in [9] and -0.112 (inactive) in [10].

As for `C=CC[C@]1(C(N)=O)N=C(c2ccc(OCCCO)cc2)O[C@H]1c1ccccc1N=[N+]=[N-]`, the z-score in test [1] is 0.772; in test [2], 0.46; in test [3] it was 1.49; in test [4] it was -1.04; in [5], 0.656; in [6], 0.462. The z-score in [7] was 0.903 (inactive); in test [8], -0.514; in test [9] it was -0.747; in test [10], -0.752 (inactive).

Consider `[N-]=[N+]=Nc1ccccc1C[C@]1(C(N)=O)COC(c2ccc(OCCCO)cc2)=N1`, for which the z-score in [1] is -0.193; in test [2] it was 0.936; in [3], 0.0027; in test [4], -0.286; in [5] it was -0.334; in test [6], 0.253. Moreover, the z-score in test [7] was -0.298 (inactive); in test [8], -0.964; in test [9] it was -0.942; in test [10], 0.246 (inactive).

On to `CO[C@H]1O[C@H](CO)[C@@H](OC(=O)Nc2ccccc2)[C@@H]2OC(=O)[C@@H](Cc3ccccc3)C/C=C/C[C@H](Cc3ccccc3)C(=O)O[C@@H]12`, for which the z-score was -0.255 in test [1]; -0.0852 in test [2]; 0.297 in test [3]; 0.36 in test [4]; 0.335 in test [5]; -0.502 in test [6]. Besides, the z-score is 2.28 (inactive) in test [7], -0.532 in test [8], -1.65 in test [9] and -0.869 (inactive) in test [10].

Consider `CC(CO)N1C(=O)[C@@H]2[C@H]3C(=O)OCC=C[C@H]3OC23C=CCN(c2ccc4ccccc4c2)C(=O)[C@@H]13` (stereo not given in full), for which the z-score was 0.0456 in test [1]; 0.0291 in [2]; -0.432 in [3]; -0.496 in test [4]; -0.149 in test [5]; -0.626 in test [6]. Moreover, the z-score in test [7] is -0.654 (inactive); in [8], 0.109; in [9] it was 0.563; in test [10], 0.873 (inactive).

As for `CC1C2C(CCCO)=CC(C3C(=O)N(C)C(=O)C23)N1Cc1cccc(OC(F)(F)F)c1` (stereo not given), the z-score was -0.45 in test [1]; 0.924 in test [2]; -0.399 in test [3]; -0.83 in [4]; -0.423 in test [5]; 0.779 in test [6]. Further, the z-score in test [7] is 0.0323 (inactive); in test [8], 0.258; in test [9], 0.675; in test [10], -0.791 (inactive).

As for `[N-]=[N+]=NCc1ccccc1[C@H]1OC(c2ccc(OCCCO)cc2)=N[C@@]1(Cc1ccccc1N=[N+]=[N-])C(=O)N1CCOCC1`, the z-score in test [1] was -0.612; in [2], -0.182; in test [3], -0.659; in test [4], -2.69; in [5], -3.44; in test [6] it was -1.26. For the same compound, the z-score in test [7] is -0.866 (inactive); in test [8] it was -1.11; in test [9], -2.14; in test [10], -0.772 (inactive).

Source of the values: PubChem BioAssay.
